Measurements published in PubChem BioAssay.
Where “and” joins values, the source holds several entries; their conditions need not be identical. Equal entries are not always repeated. Records with an inconclusive call do not appear. Calls of active or inactive are those of the source. Unless noted, the rule behind the calls is not given here.

What was measured:
[1] = modulation of C. elegans fzo-1 (AID 1259413);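 note: fzo-1 mutant C. elegans worms in liquid wells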; conditions: C. elegans fzo-1 modulator screen, mean read-out; stronger effect = higher value
[2] = viability loss with induced miR-34 in A549 – imaging, A549 dox-inducible miR-34, nuclei and caspase counts, primary screen (AID 1347080;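 active = compounds whose cell count with miR-34 switched on is under 0.7 times the count with it off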); conditions: A549 miR-34 inducible, Hoechst nuclei count, 48 h
[3] = blockers of cellular phospholipid synthesis – cell-based, LOPAC library, screen 4, primary screen (AID 1347384); conditions: animal cells, phospholipid biosynthesis inhibition screen; at 10 µM
[4] = chitosan synthesis blockers in C. neoformans – flow cytometry, Cibacron Brilliant Red staining (AID 1347148); conditions: Cryptococcus neoformans chitosan, stronger effect = lower value; at 10 µM unless noted;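 note: compound exposure lasted three days at 37 degrees C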
[5] = system: Aerobactin synthetase IucA (Klebsiella pneumoniae); assay: inhibition of K. pneumoniae IucA enzyme – biochemical, Tocris library, absorbance (AID 1345561); conditions: purified IucA enzyme assay, absorbance (OD) read-out; stronger effect = lower value;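 tested at 8 µM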;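 note: 100% = enzyme without compound and 0% = no enzyme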
[6] = MELAS cybrid and Rieske KO viability enhancers – cell-based, MELAS cybrids, Rieske KO mouse fibroblasts, CellTiter-Glo, primary screen (AID 1508586;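 active = mean z-score across replicates of 1.96 or higher in either the MELAS or the Rieske mutant cell line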;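 note: z relative to plate mean and SD of compound and empty wells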); conditions: low glucose
[7] = viability loss in pontine glioma line – cell-based, SU-DIPG-XVII, MIPE5.0, CellTiter-Glo, qHTS, dose response (AID 1347060; cut-off not given, nearly all actives have AC50 up to about 26 µM); conditions: CellTiter-Glo ATP luminescence
[8] = viability loss in pontine glioma line – cell-based, SU-DIPG-XIII, MIPE4.0, CellTiter-Glo, qHTS, dose response (AID 1347061; cut-off not given, nearly all actives have AC50 up to about 37 µM;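 note: cells exposed to compound for 48 hours before readout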); conditions: CellTiter-Glo ATP luminescence
[9] = viability loss in pontine glioma line – cell-based, JHH-DIPG-1, MIPE4.0, CellTiter-Glo, qHTS, dose response (AID 1347062; cut-off not given, nearly all actives have AC50 up to about 27 µM); conditions: JHH-DIPG-1 viability, CellTiter-Glo ATP luminescence
[10] = viability loss in pontine glioma line – cell-based, SU-DIPG-IV, MIPE4.0, CellTiter-Glo, qHTS, dose response (AID 1347063; cut-off not given, nearly all actives have AC50 up to about 30 µM;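 note: compound exposure lasted 48 hours before the viability readout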); conditions: CellTiter-Glo ATP luminescence
[11] = viability loss in pontine glioma line – cell-based, SU-DIPG-XXV, MIPE5.0, CellTiter-Glo, qHTS, dose response (AID 1347065; cut-off not given, nearly all actives have AC50 up to about 26 µM;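 note: cells exposed to compound for 48 hours before ATP readout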); conditions: CellTiter-Glo ATP luminescence
[12] = growth inhibition of DIPG cells – cell-based, MIPE4.0 library, CellTiter-Glo luminescence, qHTS (AID 1347066; cut-off not given, nearly all actives have AC50 up to about 30 µM;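 note: cells exposed to compound for 48 hours before readout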); conditions: SU-DIPG-VI viability, CellTiter-Glo ATP luminescence
[13] = growth inhibition of DIPG cells – cell-based, MIPE5.0 library, qHTS (AID 1347068; cut-off not given, nearly all actives have IC50 up to about 30 µM); conditions: SU-DIPG-XXV viability
[14] = stronger effect = lower value, cell number ratio, induced over uninduced
[15] = measured here: relative caspase fold change +Dox/-Dox
[16] = measured here: total cells with miR-34 induction, stronger effect = lower value
[17] = measured here: total cells without miR-34 induction
[18] = MELAS cybrid survival, CellTiter-Glo 48 h, stronger effect = higher value
[19] = Rieske KO mouse fibroblast survival, CellTiter-Glo 72 h

CN(C)CC[C@@H](c1ccc(Cl)cc1)c1ccccn1
mean signal [1]: 251 (inactive) | fold change [2, 14]: 1.01 (inactive) | fold change [2, 15]: 1.39 | cell count [2, 16]: 9880 | cell count [2, 17]: 9740 | outcome [3]: inactive

CCCc1c(OCCCCc2nn[nH]n2)ccc(C(C)=O)c1O
mean signal [1]: 231 (inactive) | fold change [2, 14]: 0.952 (inactive) and 0.923 (inactive) and 1.01 (inactive) | fold change [2, 15]: 1 and 1.28 and 1.02 | cell count [2, 16]: 9490 and 5900 and 5660 | cell count [2, 17]: 9970 and 6400 and 5590 | fold fluorescence [4]: 4.57 (inactive)

CCN1CCC[C@H]1CNC(=O)c1c(O)c(Cl)cc(Cl)c1OC
mean signal [1]: 227 (inactive) | remaining activity [5]: 118% (inactive) | fold change [2, 14]: 1 (inactive) and 0.9 (inactive) and 0.875 (inactive) | fold change [2, 15]: 1.23 and 0.728 and 0.77 | cell count [2, 16]: 9930 and 9080 and 9820 | cell count [2, 17]: 9900 and 10100 and 11200 | outcome [3]: inactive | z-score [6, 18]: -0.782 (inactive) and -0.532 (inactive) | z-score [6, 19]: -0.0598 and -0.803

COc1cc(C(=O)NC2CCCNC2)cc(OC)c1OC (centres undefined)
mean signal [1]: 236 (inactive) | fold change [2, 14]: 0.933 (inactive) and 1.06 (inactive) | fold change [2, 15]: 1.12 and 0.508 | cell count [2, 16]: 9210 and 8810 | cell count [2, 17]: 9870 and 8310 | z-score [6, 18]: -0.284 (inactive) and -1.2 (inactive) | z-score [6, 19]: -0.165 and -1.23

COc1cc(C)nc(-n2nc(C)cc2OC)n1
mean signal [1]: 243 (inactive) | fold change [2, 14]: 0.917 (inactive) and 1.02 (inactive) | fold change [2, 15]: 1.25 and 2.09 | cell count [2, 16]: 8860 and 9160 | cell count [2, 17]: 9670 and 8950 | z-score [6, 18]: 0.813 (inactive) | z-score [6, 19]: 0.154

CC(C)(O)c1ccccc1CC[C@@H](SCC1(CC(=O)O)CC1)c1cccc(/C=C/c2ccc3ccc(Cl)cc3n2)c1
mean signal [1]: 259 (inactive) | fold change [2, 14]: 0.896 (inactive) | fold change [2, 15]: 1.4 | cell count [2, 16]: 9780 | cell count [2, 17]: 10900 | z-score [6, 18]: 0.313 (inactive) and -0.452 (inactive) | z-score [6, 19]: 0.134 and -0.566

CN(CCOc1ccc(NS(C)(=O)=O)cc1)CCc1ccc(NS(C)(=O)=O)cc1
mean signal [1]: 278 (inactive) | outcome [7]: inactive | outcome [8]: inactive | outcome [9]: inactive | outcome [10]: inactive | outcome [11]: inactive | outcome [12]: inactive | outcome [13]: inactive | outcome [3]: inactive | z-score [6, 18]: -0.0974 (inactive) and 0.133 (inactive) and -0.631 (inactive) | z-score [6, 19]: -0.727 and -0.208 and -0.315

CC(Cc1ccccc1)(NC(=O)CN)c1ccccc1 (centres undefined)
mean signal [1]: 268 (inactive) | remaining activity [5]: 116% (inactive) | fold change [2, 14]: 0.999 (inactive) and 0.923 (inactive) | fold change [2, 15]: 2.09 and 0.645 | cell count [2, 16]: 9240 and 8260 | cell count [2, 17]: 9260 and 8950
